In PubChem BioAssay (NCI) one finds growth data, which are given here for 20 compounds.

Compounds without any hit were thinned out: in the full panel of roughly 83,000, 20% have a hit.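 Cells were grown in 96-well plates and exposed to the test compound at a single concentration for 48 hours; results are reported as percent growth, with values below 10 considered active.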 A number with no mark means an inactive call. Calls of active or inactive are those of the source.

Assay in all cases: NCI-60 one-dose screen, 48 h (100 = growth as untreated, 0 = no growth, -100 = all killed)
Settings in all cases: 10 µM unless noted

For assay [1], the system named is T-47D breast.
The test system of assay [2] is MDA-MB-435 melanoma.
Assay [3] concerns SW-620 colon.
In assay [4] the test system is MCF7 breast.
Assay [5] has as its system HCT-116 colon.
Assay [6] deals with HCC-2998 colon.
Assay [7] relates to KM12 colon.
Assay [8] has as its system BT-549 breast.

For `COc1ccc(OC)c(CCn2cncc2-c2c[nH]c3ccc(Cl)cc23)c1`, the growth was 20.1% in assay [1]; 12.8% in assay [2]; 43.4% in assay [3]; 21.6% in assay [4]; 34.5% in assay [5]; 72.4% in assay [6]. Moreover, the growth in assay [7] was 40.6%.

In the case of `CCN(CC)S(=O)(=O)c1ccc(-c2nc(C(Cl)Cl)nc3cc(C)nn23)cc1`, the growth was 60.9% in assay [1]; 14.8% in assay [2]; 6.12% (active) in assay [3]; 23.5% in assay [4]; 10% in assay [5]; 23.8% in assay [6]. Further, in assay [7], the growth was 8.52% (active).

With `O=C(CSc1nc2ccccc2c(=O)n1-c1ccc(S(=O)(=O)Nc2ccc(Cl)nn2)cc1)Nc1ccc(S(=O)(=O)Nc2ccc(Cl)nn2)cc1`, the growth was 98.1% in assay [1]; 99.7% in assay [2]; 98.4% in assay [3]; 95.3% in assay [4]; 105% in assay [5]; 120% in assay [6]. In assay [7], the growth is 99.4%.

As for `C#Cc1cc(C(=O)Nc2ccc(CNCCN3CCOCC3)c(C(F)(F)F)c2)ccc1C`, the growth in assay [1] was 82.1%; in assay [2], 94.9%; in assay [3], 97.5%; in assay [4], 83.5%; in assay [5], 90.2%; in assay [6], 102%. Further, the growth in assay [7] was 96.2%.

Turning to `CCOC(=O)c1c(NC(=O)c2cccc(C(F)(F)F)c2)sc2c3c(ccc12)OCN(C)C3`, the growth in assay [1] was -38.2% (active); in assay [2] it was -55.5% (active); in assay [3] it was -76.5% (active); in assay [4] it was -81.9% (active); in assay [5], -89.4% (active); in assay [6] it was -88.9% (active). Moreover, the growth in assay [7] is -11.3% (active).

Take `Cn1ncc2ncc(-c3ccc4ncc(C#N)c(N5CCc6cc(F)c(Cl)cc65)c4c3)cc21`: the growth in assay [1] is 5.2% (active); in assay [8] it was 37.4%; in assay [3], 54.4%; in assay [4], 9.79% (active); in assay [5], 53.1%; in assay [6], 46.4%. In addition, the growth in assay [7] was 52.5%.

As to `CCOC(=O)c1c(NC(=O)c2cccc(C(F)(F)F)c2)sc2c1CCC(=O)C2`, the growth in assay [1] was 17.8%; in assay [2] it was 59.4%; in assay [3] it was 13.8%; in assay [4], 34.7%; in assay [5], 12.3%; in assay [6] it was 87%. In addition, the growth in assay [7] was 32.2%.

As to `Cc1ccc(-c2cc3nc(C(Cl)Cl)nc(-c4ccc(S(=O)(=O)N(C)C)cc4)n3n2)cc1`, the growth in assay [1] was 93.8%; in assay [2], 88.6%; in assay [3], 83.1%; in assay [4], 74.2%; in assay [5] it was 62.9%; in assay [6], 91.7%. Besides, in assay [7], the growth is 86.5%.

Consider `CCOC(=O)c1c(NC(=O)c2ccc(C(F)(F)F)cc2)sc2c3c(ccc12)OCN(C)C3`, for which the growth in assay [1] was 4.14% (active); in assay [2], -16.8% (active); in assay [3] it was -52.4% (active); in assay [4], -61.7% (active); in assay [5] it was -75.8% (active); in assay [6] it was -13.8% (active). Moreover, the growth in assay [7] was 12.1%.

In the case of `Cc1ccc(C(=O)Nc2ccc(CNCCN3CCOCC3)c(C(F)(F)F)c2)cc1C#Cc1cnc2cccnn12`, the growth in assay [1] was 4.34% (active); in assay [2] it was -28% (active); in assay [3], 14.1%; in assay [4], 6.79% (active); in assay [5], 2.51% (active); in assay [6] it was 6.09% (active). In assay [7], the growth was 1.77% (active).

For the compound `CC(=C(c1ccc(OCCN(C)C)cc1)c1ccc(OCCN(C)C)cc1)c1ccc(Cl)cc1`, the growth in assay [1] is -53.7% (active); in assay [2], -82.8% (active); in assay [3] it was -71.5% (active); in assay [4], -77.6% (active); in assay [5] it was -65.1% (active); in assay [6], -87.7% (active). In addition, in assay [7], the growth was -65.2% (active).

As to `Cc1ccc2c(n1)C(=O)C(Cl)=C(Nc1ccc(C)c(C)c1)C2=O`, the growth in assay [1] is 3.29% (active); in assay [2], -82.6% (active); in assay [3], 33.5%; in assay [4] it was -60.5% (active); in assay [5], 12.2%; in assay [6], 57.6%. In addition, the growth in assay [7] is 51.9%.

Take `Cc1cc(=O)oc2cc(OCCCOc3ccc(/C=C/C(=O)Nc4ccc(Br)cc4)cc3)ccc12`: the growth was 57.7% in assay [1]; 78.8% in assay [8]; 57.2% in assay [3]; 58.9% in assay [4]; 85.4% in assay [5]; 96.6% in assay [6]. In addition, in assay [7], the growth is 88.6%.

`Fc1ccc2nc(-c3cnn4cccnc34)sc2c1`: the growth in assay [1] was 44.2%; in assay [2], 108%; in assay [3] it was 93.7%; in assay [4], 26.7%; in assay [5], 88.8%; in assay [6] it was 83%. For the same compound, in assay [7], the growth is 79.8%.

For the compound `CC[C@]12CC(C(=O)OC)=C3Nc4ccccc4[C@@]34CCN(C14)[C@@H]1c3cc4c(cc3O[C@@H]1[C@H]2O)NC1=C(C(=O)OC)C[C@@]2(CC)C3N(CC[C@@]143)C[C@H]1O[C@H]12` (some centres not stated), the growth was 18.2% in assay [1]; 33.9% in assay [8]; 23.5% in assay [3]; 4.36% (active) in assay [4]; 2.44% (active) in assay [5]; -41.3% (active) in assay [6]. Further, the growth in assay [7] is 13.4%.

For `CCOC(=O)c1ccc(NC2=C(Cl)C(=O)c3nc(C)ccc3C2=O)cc1`, the growth in assay [1] is -0.935% (active); in assay [3] it was -19.6% (active); in assay [4], -14.5% (active); in assay [5], 7.29% (active); in assay [6], 80.3%; in assay [7] it was 50.8%.

On to `Clc1ccc2[nH]cc(-c3cncn3CCc3ccc4c(c3)OCO4)c2c1`, for which the growth is 37.8% in assay [1]; 79.5% in assay [3]; 63% in assay [4]; 63.2% in assay [5]; 89.9% in assay [6]; 74.6% in assay [7].

On to `CCOC(=O)c1c(NC(=O)c2ccc(C(F)(F)F)cc2)sc2c(CN3CCN(C)CC3)c(O)ccc12`, for which the growth in assay [1] was -35% (active); in assay [2] it was -61.5% (active); in assay [4], -79.5% (active); in assay [5], -92.5% (active); in assay [6] it was -74.9% (active); in assay [7], -21.2% (active).

Turning to `CCN(CC)S(=O)(=O)c1ccc(-c2nc(C(Cl)Cl)nc3cc(-c4ccc(F)cc4)nn23)cc1`, the growth in assay [1] is 28%; in assay [2] it was 25.6%; in assay [3] it was 23.5%; in assay [4], 19.4%; in assay [5], 28.6%; in assay [6] it was 7.38% (active). For the same compound, the growth in assay [7] was 9.84% (active).

`CCS(=O)(=O)Nc1ccc(C(=O)CC2(O)C(=O)Nc3ccccc32)cc1` (configuration not stated): the growth in assay [1] is 89.1%; in assay [8], 116%; in assay [3], 103%; in assay [4], 92.3%; in assay [5], 104%; in assay [6] it was 100%. In assay [7], the growth is 101%.
